Source: PubChem BioAssay
PvdQ inh – P. aeruginosa PvdQ acylase inhibition. inhibition, % at 10 µM. purified PvdQ acylase, fluorescence plate reader. actives 0.063% (n = 340,000); in the data active means inhibition above about 30%, passing the limit was not always enough;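 further: 0% = vehicle neutral wells and 100% = reference inhibitor wells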
ERp5 inh – blocks human ERp5 reductase activity on insulin. Q15084. ERp5 insulin aggregation, absorbance 650 nm, 90 min. inhibition, % at 9.99 µM. actives 0.05% (n = 350,000). AID 651711;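 active means mean replicate inhibition above about 25%, with every replicate also reaching it, limit read from the data, passing the limit was not always enough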
Vif imaging – HIV Vif inhibition; HEK293T cells, Vif self-association by quenched fluorescence, imaging, 24 h; inhibition, % at 7.49 µM; actives 0.35% (n = 340,000); in the data active means inhibition above about 50%, passing the limit was not always enough
PDI inh – inhibitors of human protein disulfide isomerase. P07237. PDI insulin aggregation turbidity, A650, 90 min. inhibition, % at 10 µM. actives 0.052% (n = 350,000). AID 588391;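 active means mean inhibition across replicates of 30% or more, whatever share of single replicates reach that level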
Target sequence (P07237 whole entry, looked up): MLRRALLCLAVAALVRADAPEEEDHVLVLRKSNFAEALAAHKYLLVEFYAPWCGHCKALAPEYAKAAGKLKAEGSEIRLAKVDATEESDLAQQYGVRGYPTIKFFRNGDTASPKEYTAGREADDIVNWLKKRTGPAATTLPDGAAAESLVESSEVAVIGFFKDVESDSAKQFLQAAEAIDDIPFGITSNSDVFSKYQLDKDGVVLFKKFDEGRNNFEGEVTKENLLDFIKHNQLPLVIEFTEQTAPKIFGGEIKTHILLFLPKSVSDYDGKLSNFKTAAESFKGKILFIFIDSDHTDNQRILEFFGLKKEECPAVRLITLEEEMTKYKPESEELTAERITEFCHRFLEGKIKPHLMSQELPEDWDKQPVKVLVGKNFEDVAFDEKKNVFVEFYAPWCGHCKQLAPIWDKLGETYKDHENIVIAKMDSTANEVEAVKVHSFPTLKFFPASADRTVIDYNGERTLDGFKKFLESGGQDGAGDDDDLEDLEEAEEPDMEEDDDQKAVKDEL
Glyco luc inh – blocks N-linked glycosylation in D54 reporter cells; D54 ERlucT glycosylation luciferase reporter, 24 h; percent of 100 nM tunicamycin response; reporter increase, % at 12.5 µM; actives 0.23% (n = 360,000); AID 588692;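 active means mean luciferase reporter signal, scaled so untreated is 0 and the glycosylation-blocking control 100, at or above a set limit in every replicate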;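 further: luciferase carries N-glycosylation sites so blocking glycosylation raises the light; 0% = median of neutral control wells and 100% = median of 100 nM tunicamycin wells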
Numbers without * were called inactive; nt = no result given. Most compounds without a hit are left out; they make up all but 0.56% or so of the library.

SMILES	PvdQ inh	ERp5 inh	Vif imaging	PDI inh	Glyco luc inh
COc1ccc(/C=N/NC(=O)c2ccc(COc3ccccc3Cl)o2)cc1	-12.5	0.8	29.6	1.7	0.6
CCOc1ccc(OCc2cccc(C(=O)N3CCCCCC3)c2)cc1	-16.2	2.8	8.0	5.2	-8.9
Cc1ccc(NC(=O)c2cc(S(=O)(=O)N3CCCCC3)ccc2N2CCOCC2)cc1S(=O)(=O)N(C)C	-13.9	5.5	51.7*	-10.8	-3.7
COc1ccc(Sc2cnn(-c3ccccc3)c(=O)c2Cl)cc1	-10.1	nt	50.8*	-0.5	-5.6
Cc1ccccc1-c1nn(-c2ccccc2)cc1C(=O)NCC(c1ccco1)N1CCCC1 (stereo not drawn)	-1.4	-3.3	-1.3	-3.3	0.5
C[C@@H]1O[C@@H](O[C@H]2[C@H](O)[C@@H](O)[C@H](Oc3c(-c4ccc(O)c(O)c4)oc4cc(O)cc(O)c4c3=O)O[C@@H]2CO)[C@H](O)[C@H](O)[C@H]1O	-8.2	-7.2	9.8	67.3*	2.8
CC(=O)c1cccc(-c2ccnc3c2CC(C(=O)NCc2ccco2)O3)c1 (stereo not drawn)	nt	-10.3	54.2*	5.4	31.7*
CN(C)c1ccc(C=Cc2ccnc3c(O)cccc23)cc1	nt	3.8	50.9*	-1.4	-8.2
O=C(/C=C\Nc1ccc2c(c1)OCO2)c1cccs1	6.1	2.8	66.2*	2.1	-17.0
CCOC(=O)c1ccccc1OCc1cc(/C=N/n2cnnc2)ccc1OC	2.6	nt	94.0*	-4.8	3.7
CCOC(=O)C1(CCOc2ccccc2)CCN(Cc2ccc(O)c(OC)c2)CC1	-10.8	1.7	1.7	0.5	-2.2
COc1ccccc1NS(=O)(=O)c1ccc(C(=O)NCCCN2CCOCC2)cc1	8.7	0.6	89.2*	-0.9	-0.5
Cc1ccc2nc3c(cc(C(N)=S)c(=N)n3CCCOC(C)C)c(=O)n2c1	-10.8	4.4	6.3	-0.6	36.8*
O=c1[nH]c(=O)c2nc(-c3ccc(Cl)cc3)cnc2[nH]1	8.7	1.5	4.8	-1.7	2.6
COc1ccc(-c2[nH]ncc2/C=C(/C#N)C(=O)NC2CCCCCC2)cc1	0.7	nt	-17.9	19.7	5.8
Cc1cc(Cl)n2c(nc3ccccc32)c1C#N	-2.2	-2.8	35.1	2.3	-5.4
CC1CCCC/C1=N\NC(=S)Nc1ccccc1 (stereo not drawn)	5.6	-4.5	66.5*	0.5	0.5
O=[N+]([O-])c1cccc2c1ccc1ncccc12	-10.4	1.3	-0.1	-8.6	-3.6
CCC(=O)N(CCC1(C(C)C)CCOC(C)(C)C1)Cc1ccco1 (stereo not drawn)	-4.2	nt	109.4*	-6.0	2.2
O=C1NC[C@@H](Cc2ccc(O)cc2)N(CCCCC2CCCCC2)C1=O	nt	0.7	nt	nt	nt
COC(=O)N1C(=O)[C@@](c2ccc(OC)cc2)(C(C)C)N1C(=O)OC	7.8	1.5	10.6	0.8	-7.2
CCOc1cc(C(=S)N2CCOCC2)ccc1OC	6.1	nt	66.3*	1.8	-0.8
CC(=O)Nc1ccc(S(=O)(=O)c2ccc(N)cc2)cc1N	-10.0	-5.4	-1.5	-9.9	2.1
CCCNC(=O)C[C@H]1C[C@@H]2c3cc(NC(=O)Nc4ccc(OC)cc4)ccc3O[C@@H]2[C@@H](CO)O1	nt	3.6	nt	nt	nt
O=C(C[C@@H]1CC[C@H](NC(=O)c2ccncc2)[C@@H](CO)O1)NCc1ccncn1	nt	0.3	nt	nt	nt
SMILES	PvdQ inh	ERp5 inh	Vif imaging	PDI inh	Glyco luc inh
CCOCCCNC(=O)C(c1ccc(Cl)cc1)N(Cc1ccc2c(c1)OCO2)C(=O)CNC(C)=O (stereo not drawn)	1.5	2.2	-1.6	6.9	0.8
COc1ccc(OC)c(C2C3CN(C(C)C)CC=C3C(C#N)=C(N)C2(C#N)C#N)c1 (stereo not drawn)	-13.4	nt	95.2*	1.6	0.5
CSc1nc2ccccc2cc1/C=C(\C#N)c1cccc(Cl)c1	-9.3	nt	62.8*	3.6	17.4
CCOc1ccc(-n2c(C)cc(C(=O)CCl)c2C)cc1	-10.1	1.1	-1.2	-7.6	40.7*
CC(=O)N(Cc1nc2sc(C)c(C)c2c(=O)[nH]1)C1CCCC1	-21.0	-0.6	-1.5	-1.3	0.1
O=C(Nc1cccc(C(F)(F)F)c1)c1cc(S(=O)(=O)N2CCCCC2)ccc1N1CCOCC1	-8.8	nt	18.6	2.4	-6.0
COc1ccc(C)cc1-n1nnnc1SCC(=O)NNC(=O)c1ccc([N+](=O)[O-])cc1	-13.1	2.1	25.3	-2.9	2.4
NC(=O)CC(NC(=O)c1ccc(Br)cc1)c1ccc(N2CCCCCCC2)c([N+](=O)[O-])c1 (stereo not drawn)	-15.4	5.7	-1.2	6.9	42.8*
